Molecules are shown by their SMILES. Results filed as inconclusive are left out. The source made the active and inactive calls. How the source made its calls: active means hit-call score of the fitted dose curve at least 0.9, where 1 is the maximum; inconclusive means response in the unintended direction; inactive means score below 0.9.

Drawing on PubChem BioAssay (EPA / NIEHS), this text covers outcome for 39 compounds.

The target of this assay is Cellular tumor antigen p53 (Homo sapiens) (UniProt P04637). As to the kind of experiment: TOX21_p53_BLA_p2_ratio: Tox21 HCT-116 p53 Agonism Beta-lactamase Assay, Ratio, Phase 2 (AID 2283592). The method in brief: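 Gain-of-signal p53 agonism was scored from the beta-lactamase FRET ratio (460/530 nm, 405 nm excitation) in HCT116 cells treated 16 h at 37C, 5% CO2, with DMSO serving as negative control and baseline.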
Chain of Cellular tumor antigen p53 (Homo sapiens) (P04637 whole entry, looked up): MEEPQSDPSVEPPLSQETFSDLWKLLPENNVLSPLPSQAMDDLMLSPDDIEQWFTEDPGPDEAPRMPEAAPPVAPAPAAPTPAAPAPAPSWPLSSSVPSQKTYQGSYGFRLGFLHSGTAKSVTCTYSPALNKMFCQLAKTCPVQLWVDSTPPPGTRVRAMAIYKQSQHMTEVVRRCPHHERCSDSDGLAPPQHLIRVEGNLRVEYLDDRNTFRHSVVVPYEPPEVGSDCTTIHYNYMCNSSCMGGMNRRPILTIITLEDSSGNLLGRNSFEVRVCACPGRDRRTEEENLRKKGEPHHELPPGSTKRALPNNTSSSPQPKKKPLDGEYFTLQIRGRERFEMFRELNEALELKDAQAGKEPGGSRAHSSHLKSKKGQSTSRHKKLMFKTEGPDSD
For the compound `CC(C)=CC(C)(C)C`, the result was inactive.

`CCc1ccc(C(=O)C(C)CN2CCCCC2)cc1` (centres undefined): the result was inactive.

Take `CCCCCC(C)N` (centres undefined): the outcome was inactive.

Consider `CC(C)(C)NCCO`, for which the outcome was inactive.

Regarding `Cc1ccnc2c1NC(=O)c1cccnc1N2C1CC1`, the outcome was inactive.

As for `COc1ccc(C(=O)NCc2ccc(OCCN(C)C)cc2)cc1OC`, the result was inactive.

Consider `Cl/C(=C\n1cncn1)c1ccc(Cl)cc1Cl`, for which the outcome was inactive.

Regarding `NNc1nnc(NN)c2ccccc12`, the result was inactive.

Take `O=C1CC[C@H](C(=O)N2CCCCC2)N1`: the outcome was inactive.

On to `Nc1nc(-c2ccc([N+](=O)[O-])cc2)cs1`, for which the outcome was inactive.

For the compound `COc1cc(S(C)=O)ccc1-c1nc2ncccc2[nH]1` (centres undefined), the result was inactive.

Take `CC(C)(C)NSc1nc2ccccc2s1`: the outcome was inactive.

With `O=CC1CC=CCC1` (centres undefined), the result was inactive.

Take `Nc1ccc2cc(S(=O)(=O)O)ccc2c1`: the outcome was inactive.

In the case of `C=CCCCC`, the outcome was inactive.

For the compound `O=C(O)CCNC(=O)c1ccc(N=Nc2ccc(O)c(C(=O)O)c2)cc1`, the outcome was inactive.

Take `CCC(CO)(CO)[N+](=O)[O-]`: the result was inactive.

In the case of `CCN1CCc2nc(N)oc2CC1`, the result was inactive.

With `CN(CC(=O)N1CCOCC1)Cc1c(Cl)cccc1NC(=O)c1ccccc1`, the result was inactive.

With `CCc1ccc(CC)cc1`, the outcome was inactive.

As to `C[C@@H]1CC[C@@]2(OC1)O[C@H]1C[C@H]3[C@@H]4CC[C@H]5C[C@@H](O)CC[C@]5(C)[C@H]4CC(=O)[C@]3(C)[C@H]1[C@@H]2C`, the result was inactive.

Take `COc1ccc(C=NNC(=O)c2ccncc2)c(C(=O)O)c1OC`: the result was inactive.

As for `NC(=O)c1cn(Cc2c(F)cccc2F)nn1`, the outcome was inactive.

On to `c1cc2c3c(c1)ccc1cccc(c13)C2`, for which the outcome was inactive.

As to `CC(=O)NC(=O)c1ccccc1O`, the outcome was inactive.

In the case of `CC/C=C(\C(=O)N[C@@H]1C(=O)N2C(C(=O)OCOC(=O)C(C)(C)C)=C(COC(N)=O)CS[C@H]12)c1csc(N)n1`, the outcome was inactive.

`C[C@@H](c1ncncc1F)[C@](O)(Cn1cncn1)c1ccc(F)cc1F`: the outcome was inactive.

As for `c1ccc2nccnc2c1`, the result was inactive.

As to `O=C1NC(=O)[C@H]2[C@@H]1[C@@H]1C=C[C@H]2C1`, the result was inactive.

Consider `CC(=O)OCC(=O)Nc1cc(C#N)cc(NC(=O)COC(C)=O)c1Cl`, for which the result was inactive.

As to `OC(CCCN1CCCCC1)(c1ccccc1)c1ccccc1`, the result was inactive.

`O=C(OC1C[C@@H]2CC3C[C@H](C1)N2CC3=O)c1c[nH]c2ccccc12` (some centres undefined): the result was inactive.

Take `Cc1cc(NC(=O)C2=C(O)c3ccccc3S(=O)(=O)N2C)no1`: the result was inactive.

Regarding `CCN(CC)CCOC(=O)C1(c2ccccc2)CCCC1`, the result was inactive.

For the compound `CCOC(=O)[C@H](CCc1ccccc1)N[C@@H](C)C(=O)N1CC2(C[C@H]1C(=O)O)SCCS2`, the outcome was inactive.

On to `CN(C)CC[C@@H](c1ccc(Cl)cc1)c1ccccn1`, for which the result was inactive.

Consider `CCc1cccc(C)c1`, for which the result was inactive.

Regarding `O=C(O)c1ccc(O)cc1O`, the outcome was inactive.

On to `CCCCCCCCCCCCCCCCCl`, for which the outcome was inactive.
